Measured values as given in ChEMBL document CHEMBL3988442, “University of Dundee, Small-Polar-MMV Screening Library” (2021).

What was measured:
[1] = molecular target: T1, Aspartate--tRNA(Asp/Asn) ligase (Mycobacterium tuberculosis (strain ATCC 25618 / H37Rv)) (UniProt P9WFW3); test: Assay for Asp RNA synthetase-1 from Mycobacterium tuberculosis; assay type: functional; set-up: scale not given: direction of the effect not stated beside the values; details: 30 µM; further: in the data most compounds retested in dose-response had high values
T1 sequence (whole entry): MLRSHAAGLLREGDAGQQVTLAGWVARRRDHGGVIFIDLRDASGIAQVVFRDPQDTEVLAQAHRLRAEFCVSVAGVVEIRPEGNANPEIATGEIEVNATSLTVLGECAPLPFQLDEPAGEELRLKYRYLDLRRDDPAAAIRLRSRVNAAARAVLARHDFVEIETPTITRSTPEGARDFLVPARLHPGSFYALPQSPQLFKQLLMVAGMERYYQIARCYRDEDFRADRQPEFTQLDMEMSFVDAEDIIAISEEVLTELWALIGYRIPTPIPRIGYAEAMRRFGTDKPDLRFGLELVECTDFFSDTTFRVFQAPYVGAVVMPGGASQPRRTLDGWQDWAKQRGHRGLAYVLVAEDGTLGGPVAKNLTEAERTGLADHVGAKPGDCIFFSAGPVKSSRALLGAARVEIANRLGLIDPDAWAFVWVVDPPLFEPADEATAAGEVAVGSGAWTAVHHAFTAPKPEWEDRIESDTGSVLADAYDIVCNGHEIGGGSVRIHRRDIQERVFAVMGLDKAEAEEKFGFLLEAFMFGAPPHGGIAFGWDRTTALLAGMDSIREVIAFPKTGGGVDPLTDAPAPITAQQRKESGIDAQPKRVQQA

[2] = molecular target: Shiga toxin 2 (Escherichia coli O157:H7) (UniProt P09385+P09386); test: E. coli 0.157:H7 Shiga Toxin SOP - stx2 screening assay; assay type: functional; set-up: scale not given: direction of the effect not stated beside the values; details: 30 µM

Row | SMILES | Percent Effect [1] | Percent Effect [2]
1 | Cc1ccc(-c2cn[nH]c2C2CCCN(c3nccc(N)n3)C2)cc1 (centres undefined) | 2.79% | -37.9%
2 | FC(F)(F)c1nc(NC2CCCC2)c2ccccc2n1 | 0.562% | -0.0663%
3 | CN(Cc1ccc(F)cc1)CC1(O)CCN(C(=O)c2ccccc2)C1 (centres undefined) | 3.23% | -6.1%
4 | CNC(=O)c1cccnc1Oc1ccccc1 | -3% | 8.4%
5 | CCc1nc(CN(C(C)=O)C2CCN(CCc3cnn(C)c3)C2)no1 (centres undefined) | -5.05% | -15.6%
6 | CN1CC(=O)N(c2ccccc2)CC12CCN(Cc1nccs1)C2 (centres undefined) | 4.78% | -21.2%
7 | Cn1cnnc1C1CCCN(C(=O)c2n[nH]c3ccccc23)C1 (centres undefined) | -3.14% | -4.11%
8 | CC(C)c1cc(NCC(O)c2ccc(F)cc2)n2nccc2n1 (centres undefined) | -1.84% | 7.39%
9 | O=C(NCC1CCOC1)c1cc(-c2cccc(Cl)c2)on1 (centres undefined) | 1.64% | -6.35%
10 | CC(=O)N1CCCC1c1csc(Nc2cnccn2)n1 (centres undefined) | 3.49% | 29.9%
11 | CCc1ccc(CN2CC[C@H]3C[C@H](c4nnc(C)[nH]4)O[C@@H]3C2)o1 | 0.228% | 1.93%
12 | Cc1cc2nc(SCC(=O)N3CCOCC3)n(CC(C)C)c(=O)c2[nH]1 | 11.7% | -10.1%
13 | CS(=O)(=O)Cc1cccc(C(=O)N2CCCC(n3cccn3)C2)c1 (centres undefined) | -2.52% | -47.9%
14 | COCCN1CCC(NCc2cccc(F)c2)C1 (centres undefined) | -3.37% | -17.4%
15 | CC(NC(=O)CN(C)S(C)(=O)=O)c1nnc2n1CCCCC2 (centres undefined) | 5% | -25.1%
16 | CS(=O)(=O)N1CCOC2(CCCN(c3cnccn3)C2)C1 (centres undefined) | -5.91% | -3.98%
17 | CC(C)C(=O)NC1CCN(Cc2cccc3c2OCCO3)CC1 | -1.32% | 5.01%
